Measured values as given in article PMC11995724, “Antibiotic target discovery by integrated phenotypic and activity-based profiling of electrophilic fragments” (Cell chemical biology, 2025).
Out of some 3,200 compounds screened, about 75 (2%) showed an effect of 50% or more. The sample as a whole holds a higher share of strong results than the screen did.

test system: T1, S. aureus MSSA476; set-up: species or system S. aureus MSSA476 (TSB) or V. cholerae SAD30 (LB); 384-well bacterial growth screen at 25 uM, OD600 relative to DMSO control; details: relative growth, OD600, TSB; 25 µM; inhibitor
T1 construct: MSSA476

| Structure (SMILES) | % of control remaining |
| --- | --- |
| CC(C)NC(=O)C(C#N)=Cc1cccc2ccccc12 [8-P06, 2-cyano-3-(naphthalen-1-yl)-N-(propan-2-yl)prop-2-enamide] | 127.801% |
| CS(=O)(=O)c1ccc(C(=O)CCl)cc1 [10-I13, 2-chloro-1-(4-methanesulfonylphenyl)ethan-1-one] | 83.125% |
| Cn1cccc1C(=O)CCl [10-B04, 2-chloro-1-(1-methyl-1H-pyrrol-2-yl)ethan-1-one] | 122.188% |
| C=CC(=O)N1CCN(Cc2cc(=O)n3ccsc3n2)CC1 [3-F22, 7-{[4-(prop-2-enoyl)piperazin-1-yl]methyl}-5H-[1,3]thiazolo[3,2-a]pyrimidin-5-one] | 101.698% |
| CCC(c1cc(Cl)cc(Cl)c1)N(C)C(=O)CCl (centres unmarked) [7-L10, 2-chloro-N-[1-(3,5-dichlorophenyl)propyl]-N-methylacetamide] | 75.0392% |
| O=C1C=CC(=O)N1CCc1ccc(F)cc1 [10-C21, 1-[2-(4-fluorophenyl)ethyl]-2,5-dihydro-1H-pyrrole-2,5-dione] | 70.9375% |
| CCN(c1ccc(C(=O)CCl)cc1)S(C)(=O)=O [10-F04, N-[4-(2-chloroacetyl)phenyl]-N-ethylmethanesulfonamide] | 2.1875% |
| CCC(NC(=O)CCl)c1c(C)noc1C (centres unmarked) [7-D03, 2-chloro-N-[1-(3,5-dimethyl-1,2-oxazol-4-yl)propyl]acetamide] | 95.4474% |
| CCOC(=O)c1ccc(NC(=O)CCl)cc1 [4-E17, ethyl 4-(2-chloroacetamido)benzoate] | 118.152% |
| CC(Cl)C(=O)N1CCCC(NS(=O)(=O)c2cccc(F)c2)C1 (centres unmarked) [7-C13, N-[1-(2-chloropropanoyl)piperidin-3-yl]-3-fluorobenzene-1-sulfonamide] | 102.355% |
| CCc1ccccc1NC(=O)CN(C)C(=O)C(C)Cl (centres unmarked) [4-P05, 2-chloro-N-{[(2-ethylphenyl)carbamoyl]methyl}-N-methylpropanamide] | 90.7099% |
| N#CC(=Cc1ccc(Cl)c([N+](=O)[O-])c1)C(=O)N1CCCC1 [9-N05, 3-(4-chloro-3-nitrophenyl)-2-(pyrrolidine-1-carbonyl)prop-2-enenitrile] | 107.566% |
| C[C@H]1CN(C(=O)CCl)CCN1C(=O)c1cscn1 [5-L05, 2-chloro-1-[(3S)-3-methyl-4-(1,3-thiazole-4-carbonyl)piperazin-1-yl]ethan-1-one] | 92.5319% |
| O=C(CCl)c1ccc(Cl)c(Cl)c1 [10-L16, 2-chloro-1-(3,4-dichlorophenyl)ethan-1-one] | 5% |
| CN(C)S(=O)(=O)c1ccc(Cl)c(NC(=O)CCl)c1 [6-H12, 2-chloro-N-[2-chloro-5-(dimethylsulfamoyl)phenyl]acetamide] | 88.439% |
| CN(C(=O)CCl)C(c1ccc(Cl)cc1)C(F)(F)F (centres unmarked) [7-J16, 2-chloro-N-[1-(4-chlorophenyl)-2,2,2-trifluoroethyl]-N-methylacetamide] | 101.413% |
| Cc1ccc(C=C(C#N)C(=O)NCc2ccco2)o1 [8-P19, 2-cyano-N-[(furan-2-yl)methyl]-3-(5-methylfuran-2-yl)prop-2-enamide] | 89.6266% |
| CC(Cl)C(=O)Nc1sc2c(c1C#N)CCCCC2 (centres unmarked) [5-B20, 2-chloro-N-{3-cyano-4H,5H,6H,7H,8H-cyclohepta[b]thiophen-2-yl}propanamide] | 104.918% |
| N#CC(=Cc1ccccc1Cl)C(=O)NCc1ccccc1 [9-F13, N-benzyl-3-(2-chlorophenyl)-2-cyanoprop-2-enamide] | 78.2022% |
| O=C(CCl)c1ccc(NC(=O)c2ccccc2)cc1 [10-B06, N-[4-(2-chloroacetyl)phenyl]benzamide] | 0% |
| O=C1C=CC(=O)N1c1ccc(Oc2ccccc2)cc1 [10-F17, 1-(4-phenoxyphenyl)-2,5-dihydro-1H-pyrrole-2,5-dione] | 36.875% |
| COc1ccc(C(=O)CCl)c(OC)c1 [10-G18, 2-chloro-1-(2,4-dimethoxyphenyl)ethan-1-one] | 124.375% |

| Structure (SMILES) | % of control remaining |
| --- | --- |
| O=C(CCl)NCC1CCCN(C(=O)C(F)(F)F)C1 (stereo not drawn) [7-N18, 2-chloro-N-{[1-(2,2,2-trifluoroacetyl)piperidin-3-yl]methyl}acetamide] | 107.378% |
| N#Cc1ccc(C(=O)CCl)cc1 [10-F10, 4-(2-chloroacetyl)benzonitrile] | 52.5% |
| C=CC(=O)N(CC)CC(=O)N1CCCC1c1cn(C)nc1C (stereo not drawn) [2-N12, N-{2-[2-(1,3-dimethyl-1H-pyrazol-4-yl)pyrrolidin-1-yl]-2-oxoethyl}-N-ethylprop-2-enamide] | 110.009% |
| CN1C=CC(=C(C#N)C(=O)CCl)C=C1 [10-G21, 4-chloro-2-(1-methyl-1,4-dihydropyridin-4-ylidene)-3-oxobutanenitrile] | 112.5% |
| O=C1C=CC(=O)N1c1ccccc1Sc1ccc(Cl)cc1 [10-A03, 1-{2-[(4-chlorophenyl)sulfanyl]phenyl}-2,5-dihydro-1H-pyrrole-2,5-dione] | 10.9375% |
| NC(=O)Nc1ccc(C(=O)CCl)cc1 [10-J07, [4-(2-chloroacetyl)phenyl]urea] | 55.625% |
| CC(Cl)C(=O)N1CCN(C(C)c2cccc(C#N)c2)CC1 (centres unmarked) [7-P22, 3-{1-[4-(2-chloropropanoyl)piperazin-1-yl]ethyl}benzonitrile] | 115.542% |
| C=CC(=O)NCC1(S(=O)(=O)CC)CC1 [3-O13, N-{[1-(ethanesulfonyl)cyclopropyl]methyl}prop-2-enamide] | 91.2495% |
| CCCCNC(=O)C(C#N)=Cc1c(Cl)cccc1Cl [9-J11, N-butyl-2-cyano-3-(2,6-dichlorophenyl)prop-2-enamide] | 79.4007% |
| CCOc1ccccc1NC(=O)C(C#N)=Cc1c(F)cccc1F [8-G21, 2-cyano-3-(2,6-difluorophenyl)-N-(2-ethoxyphenyl)prop-2-enamide] | 69.3776% |
| CCOc1ccc(C(=O)C(C)Cl)cc1 (centres unmarked) [10-G06, 2-chloro-1-(4-ethoxyphenyl)propan-1-one] | 80.3125% |
| O=C1C=CC(=O)N1c1ccc(OC(F)(F)F)cc1 [10-J19, 1-[4-(trifluoromethoxy)phenyl]-2,5-dihydro-1H-pyrrole-2,5-dione] | 5.9375% |
| CCc1cc(SC#N)cc(C)c1NC(=O)CCl [4-M04, 2-chloro-N-[4-(cyanosulfanyl)-2-ethyl-6-methylphenyl]acetamide] | 101.382% |
| N#CC(C(=O)CCl)=C1NC2=C(CCc3ccccc32)S1 [10-N10, 4-chloro-2-{1H,2H,4H,5H-naphtho[1,2-d][1,3]thiazol-2-ylidene}-3-oxobutanenitrile] | 59.6875% |
| CCc1ccc(C(=O)CCl)cc1 [10-F18, 2-chloro-1-(4-ethylphenyl)ethan-1-one] | 102.188% |
| N#CCCSc1ccccc1NC(=O)CCl [6-N12, 2-chloro-N-{2-[(2-cyanoethyl)sulfanyl]phenyl}acetamide] | 88.439% |
| CC1CSc2ccccc2N(C(=O)CCl)C1 (centres unmarked) [5-H07, 2-chloro-1-(3-methyl-2,3,4,5-tetrahydro-1,5-benzothiazepin-5-yl)ethan-1-one] | 104.554% |
| CC(C)NC(=O)C(C#N)=Cc1cccc(Cl)c1Cl [9-C07, 2-cyano-3-(2,3-dichlorophenyl)-N-(propan-2-yl)prop-2-enamide] | 109.963% |
| CCn1cc(S(=O)(=O)N2CCSSCC2)cn1 [10-N19, 5-[(1-ethyl-1H-pyrazol-4-yl)sulfonyl]-1,2,5-dithiazepane] | 97.1875% |
| Cc1cc(C)n(CCCNC(=O)C(C)Cl)n1 (centres unmarked) [7-O19, 2-chloro-N-[3-(3,5-dimethyl-1H-pyrazol-1-yl)propyl]propanamide] | 98.2732% |
| O=C(CCl)Cc1cc(Cl)cc(Cl)c1 [10-I15, 1-chloro-3-(3,5-dichlorophenyl)propan-2-one] | 23.125% |
| N#CC(=Cc1ccc([N+](=O)[O-])o1)C(=O)NCc1ccco1 [8-I17, 2-cyano-N-[(furan-2-yl)methyl]-3-(5-nitrofuran-2-yl)prop-2-enamide] | -0.6639% |
